Reference: PubChem BioAssay (NCI)
Compounds without any hit were thinned out: in the full panel of roughly 79,000, 15% have a hit. Values without a mark were called inactive. Activity calls are given as the source filed them. No stated cut-off is given here; in the data, active means growth inhibition above about 70%; inactive means the rest.

Tests used:
[1] = NCI Yeast Anticancer Drug Screen. Data for the rad50 strain (AID 155);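 further: 0% = growth of vehicle-only cultures of the same strain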; conditions: S. cerevisiae rad50 strain growth inhibition, active compounds read high
Outline: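 Compounds were tested on a yeast strain with an engineered DNA damage repair alteration; the reported value is growth inhibition normalised to vehicle treatment.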

[2] = NCI Yeast Anticancer Drug Screen. Data for the mec2-1 strain (AID 157); conditions: S. cerevisiae mec2-1 strain, active compounds read high
Outline: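 Using mec2-1 yeast: add compound, measure growth, express inhibition versus vehicle-treated cultures.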

[3] = NCI Yeast Anticancer Drug Screen. Data for the sgs1 mgt1 strain (AID 161);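 further: 0% = growth of cultures given vehicle only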; conditions: S. cerevisiae sgs1 mgt1 strain, active compounds read high
Outline: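 Percent growth inhibition was derived by comparing compound-exposed mutant yeast with vehicle-exposed cultures. The strain carries alterations in DNA damage repair.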

[4] = NCI Yeast Anticancer Drug Screen. Data for the cln2 rad14 strain (AID 165);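 further: 0% = growth equal to vehicle treated cultures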; conditions: S. cerevisiae cln2 rad14 strain, active compounds read high
Outline: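 Yeast strain cln2 rad14, bearing defects in cell cycle control and DNA repair, serves as the test system; values reflect growth inhibition compared with vehicle.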

[5] = NCI Yeast Anticancer Drug Screen. Data for the bub3 strain (AID 167); conditions: S. cerevisiae bub3 mutant strain, active compounds read high
Outline: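 Growth of a checkpoint-deficient yeast mutant is measured after compound exposure. Values represent inhibition relative to vehicle.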

[6] = NCI Yeast Anticancer Drug Screen. Data for the mlh1 rad18 strain (AID 175); conditions: S. cerevisiae mlh1 rad18 strain growth inhibition, active compounds read high
Outline: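 Steps: expose repair-defective yeast to compound; measure growth; express inhibition against vehicle-treated controls.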

[7] = at 5.0 µM (retest, dose inferred, filed as 0.5)
[8] = at 50.0 µM (retest, dose inferred, filed as 5.0)

## OCCC1CCN(CC/C=C2/c3ccc(F)cc3Sc3ccc(C(F)(F)F)cc32)CC1
[1]; [7]
  growth inhibition: 26%
[1]; [8]
  growth inhibition: 59%
[1]; at 50.0 µM
  growth inhibition: 37.4%
[2]; [7]
  growth inhibition: 7%
[2]; [8]
  growth inhibition: 45%
[2]; at 50.0 µM
  growth inhibition: 62.9%
[3]; [7]
  growth inhibition: 21%
[3]; [8]
  growth inhibition: 68%
[3]; at 50.0 µM
  growth inhibition: 82.6% (active)
[4]; [7]
  growth inhibition: 18%
[4]; [8]
  growth inhibition: 52%
[4]; at 50.0 µM
  growth inhibition: 71.4% (active)
[5]; [7]
  growth inhibition: 4%
[5]; [8]
  growth inhibition: 38%
[5]; at 50.0 µM
  growth inhibition: 64.5%
[6]; [7]
  growth inhibition: 24%
[6]; [8]
  growth inhibition: 56%
[6]; at 50.0 µM
  growth inhibition: 88.2% (active)

## BrCC1(CBr)COC1
[1]; [7]
  growth inhibition: 4%
[1]; [8]
  growth inhibition: 47%
[1]; at 50.0 µM
  growth inhibition: 3.85%
[2]; [7]
  growth inhibition: 5%
[2]; [8]
  growth inhibition: 64%
[2]; at 50.0 µM
  growth inhibition: 2.2%
[3]; [7]
  growth inhibition: 6%
[3]; [8]
  growth inhibition: 56%
[3]; at 50.0 µM
  growth inhibition: 7.75%
[4]; [7]
  growth inhibition: -3%
[4]; [8]
  growth inhibition: 30%
[4]; at 50.0 µM
  growth inhibition: -8.15%
[5]; [7]
  growth inhibition: 29%
[5]; [8]
  growth inhibition: 94% (active)
[5]; at 50.0 µM
  growth inhibition: 87% (active)
[6]; [7]
  growth inhibition: 2%
[6]; [8]
  growth inhibition: 87% (active)
[6]; at 50.0 µM
  growth inhibition: 9.45%

## Nc1ccccc1Sc1ccccc1
[1]; [7]
  growth inhibition: 36%
[1]; [8]
  growth inhibition: 58%
[1]; at 50.0 µM
  growth inhibition: 83.2% (active)
[2]; [7]
  growth inhibition: 26%
[2]; [8]
  growth inhibition: 61%
[2]; at 50.0 µM
  growth inhibition: 77.3% (active)
[3]; [7]
  growth inhibition: 46%
[3]; [8]
  growth inhibition: 66%
[3]; at 50.0 µM
  growth inhibition: 62.5%
[4]; [7]
  growth inhibition: 29%
[4]; [8]
  growth inhibition: 47%
[4]; at 50.0 µM
  growth inhibition: 83.2% (active)
[5]; [7]
  growth inhibition: 37%
[5]; [8]
  growth inhibition: 73% (active)
[5]; at 50.0 µM
  growth inhibition: 64.5%
[6]; [7]
  growth inhibition: 35%
[6]; [8]
  growth inhibition: 78% (active)
[6]; at 50.0 µM
  growth inhibition: 71% (active)

## Nc1ccc(-c2nc3ccccc3s2)cc1
[1]; [7]
  growth inhibition: 21%
[1]; [8]
  growth inhibition: 96% (active)
[1]; at 50.0 µM
  growth inhibition: 89.8% (active)
[2]; [7]
  growth inhibition: 2%
[2]; [8]
  growth inhibition: 100% (active)
[2]; at 50.0 µM
  growth inhibition: 91.8% (active)
[3]; [7]
  growth inhibition: -3%
[3]; [8]
  growth inhibition: 99% (active)
[3]; at 50.0 µM
  growth inhibition: 88.4% (active)
[4]; [7]
  growth inhibition: 8%
[4]; [8]
  growth inhibition: 85% (active)
[4]; at 50.0 µM
  growth inhibition: 87.6% (active)
[5]; [7]
  growth inhibition: -2%
[5]; [8]
  growth inhibition: 99% (active)
[5]; at 50.0 µM
  growth inhibition: 86.2% (active)
[6]; [7]
  growth inhibition: 10%
[6]; [8]
  growth inhibition: 98% (active)
[6]; at 50.0 µM
  growth inhibition: 84.6% (active)

## CNCCN[C@@H]1c2cc3c(cc2[C@@H](c2cc(OC)c(O)c(OC)c2)[C@H]2C(=O)OC[C@@H]21)OCO3
[1]; [7]
  growth inhibition: 96% (active)
[1]; [8]
  growth inhibition: 97% (active)
[1]; at 50.0 µM
  growth inhibition: 78.8% (active)
[2]; [7]
  growth inhibition: 43%
[2]; [8]
  growth inhibition: 91% (active)
[2]; at 50.0 µM
  growth inhibition: 65.3%
[3]; [7]
  growth inhibition: -24%
[3]; [8]
  growth inhibition: 75% (active)
[3]; at 50.0 µM
  growth inhibition: 88.1% (active)
[4]; [7]
  growth inhibition: 3%
[4]; [8]
  growth inhibition: 42%
[4]; at 50.0 µM
  growth inhibition: 82.4% (active)
[5]; [7]
  growth inhibition: -3%
[5]; [8]
  growth inhibition: 84% (active)
[5]; at 50.0 µM
  growth inhibition: 87% (active)
[6]; [7]
  growth inhibition: 43%
[6]; [8]
  growth inhibition: 89% (active)
[6]; at 50.0 µM
  growth inhibition: 87.8% (active)

## Cc1cc(NCCCCCCNc2cc(C)nc3cc(N(C)C)ccc23)c2ccc(N(C)C)cc2n1
[1]; [7]
  growth inhibition: 11%
[1]; [8]
  growth inhibition: 90% (active)
[1]; at 50.0 µM
  growth inhibition: 68.5%
[2]; [7]
  growth inhibition: 0%
[2]; [8]
  growth inhibition: 96% (active)
[2]; at 50.0 µM
  growth inhibition: 85.2% (active)
[3]; [7]
  growth inhibition: 9%
[3]; [8]
  growth inhibition: 95% (active)
[3]; at 50.0 µM
  growth inhibition: 26.7%
[4]; [7]
  growth inhibition: 8%
[4]; [8]
  growth inhibition: 79% (active)
[4]; at 50.0 µM
  growth inhibition: 13%
[5]; [7]
  growth inhibition: -7%
[5]; [8]
  growth inhibition: 96% (active)
[5]; at 50.0 µM
  growth inhibition: 1.15%
[6]; [7]
  growth inhibition: 7%
[6]; [8]
  growth inhibition: 92% (active)
[6]; at 50.0 µM
  growth inhibition: 7.45%

## CS(=O)(=O)N1C(=O)C2C3CCC(O3)C2C1=O (configuration not stated)
[1]; [7]
  growth inhibition: -142%
[1]; [8]
  growth inhibition: 91% (active)
[1]; at 50.0 µM
  growth inhibition: 73.5% (active)
[2]; [7]
  growth inhibition: -46%
[2]; [8]
  growth inhibition: 71% (active)
[2]; at 50.0 µM
  growth inhibition: 57.7%
[3]; [7]
  growth inhibition: -61%
[3]; [8]
  growth inhibition: 52%
[3]; at 50.0 µM
  growth inhibition: 26.4%
[4]; [7]
  growth inhibition: -56%
[4]; [8]
  growth inhibition: 73% (active)
[4]; at 50.0 µM
  growth inhibition: 19.5%
[5]; [7]
  growth inhibition: -74%
[5]; [8]
  growth inhibition: 64%
[5]; at 50.0 µM
  growth inhibition: 40.8%
[6]; [7]
  growth inhibition: -145%
[6]; [8]
  growth inhibition: 75% (active)
[6]; at 50.0 µM
  growth inhibition: 42.6%

## CC(=O)C(C(C)=O)C1C=CC=CC=C1
[1]; [7]
  growth inhibition: -149%
[1]; [8]
  growth inhibition: 93% (active)
[1]; at 50.0 µM
  growth inhibition: 97% (active)
[2]; [7]
  growth inhibition: -42%
[2]; [8]
  growth inhibition: 87% (active)
[2]; at 50.0 µM
  growth inhibition: 92.5% (active)
[3]; [7]
  growth inhibition: -59%
[3]; [8]
  growth inhibition: 90% (active)
[3]; at 50.0 µM
  growth inhibition: 91.8% (active)
[4]; [7]
  growth inhibition: -59%
[4]; [8]
  growth inhibition: 77% (active)
[4]; at 50.0 µM
  growth inhibition: 80% (active)
[5]; [7]
  growth inhibition: -73%
[5]; [8]
  growth inhibition: 86% (active)
[5]; at 50.0 µM
  growth inhibition: 92.5% (active)
[6]; [7]
  growth inhibition: -139%
[6]; [8]
  growth inhibition: 92% (active)
[6]; at 50.0 µM
  growth inhibition: 96.9% (active)

## O=[N+]([O-])c1ccc(NC(=S)N/N=C(\c2ccccc2)c2ccccn2)cc1
[1]; [7]
  growth inhibition: 8%
[1]; [8]
  growth inhibition: 73% (active)
[1]; at 50.0 µM
  growth inhibition: 63.1%
[2]; [7]
  growth inhibition: -32%
[2]; [8]
  growth inhibition: 79% (active)
[2]; at 50.0 µM
  growth inhibition: 66.2%
[3]; [7]
  growth inhibition: -19%
[3]; [8]
  growth inhibition: 87% (active)
[3]; at 50.0 µM
  growth inhibition: 79.5% (active)
[4]; [7]
  growth inhibition: 19%
[4]; [8]
  growth inhibition: 75% (active)
[4]; at 50.0 µM
  growth inhibition: 72.1% (active)
[5]; [7]
  growth inhibition: -5%
[5]; [8]
  growth inhibition: 82% (active)
[5]; at 50.0 µM
  growth inhibition: 80.8% (active)
[6]; [7]
  growth inhibition: 11%
[6]; [8]
  growth inhibition: 89% (active)
[6]; at 50.0 µM
  growth inhibition: 79.8% (active)
